Test results published in article PMC7862700, “An all-to-all approach to the identification of sequence-specific readers for epigenetic DNA modifications on cytosine”.

How the values were obtained:
Experiment in all cases: DAPPL (digital affinity profiling via proximity ligation, sequencing); 10 mM Tris-HCl pH 7.5, 50 mM NaCl, 1 mM DTT, 4% glycerol, room temperature, 30 min; GST-TFs on glutathione beads, 16-mer random dsDNA library, 0.1% formaldehyde crosslink after washing; high values mean tight binding
Details in all cases: protein: recombinant; tags: N-terminal GST; dsDNA, one strand shown
ERF = biological target: T1, ERF (Homo sapiens, UniProt P50548 1-548)
T1 sequence: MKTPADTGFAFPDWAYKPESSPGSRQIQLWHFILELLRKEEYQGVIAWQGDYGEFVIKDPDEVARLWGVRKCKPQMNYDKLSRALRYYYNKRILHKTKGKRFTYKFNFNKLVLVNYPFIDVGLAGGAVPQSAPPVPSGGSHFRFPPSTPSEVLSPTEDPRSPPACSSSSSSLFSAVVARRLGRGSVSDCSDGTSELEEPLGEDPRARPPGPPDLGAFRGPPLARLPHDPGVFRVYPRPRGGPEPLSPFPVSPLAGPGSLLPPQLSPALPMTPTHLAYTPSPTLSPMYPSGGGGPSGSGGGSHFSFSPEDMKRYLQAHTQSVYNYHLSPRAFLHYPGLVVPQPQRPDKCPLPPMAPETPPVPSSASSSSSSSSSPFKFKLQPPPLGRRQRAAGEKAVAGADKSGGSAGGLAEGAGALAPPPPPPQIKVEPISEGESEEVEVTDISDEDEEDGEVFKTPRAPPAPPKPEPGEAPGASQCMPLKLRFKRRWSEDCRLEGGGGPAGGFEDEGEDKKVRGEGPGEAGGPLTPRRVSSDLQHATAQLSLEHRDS
Method in brief: (§1)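 Binding signal is given per hexamer as its read frequency for a factor divided by its frequency in the tag-only sample. GST-fused human transcription factors were expressed in yeast, captured on glutathione beads, barcoded with DNA and pooled with that sample, then incubated with 200 nmole of a 16-mer random double-stranded DNA library in Tris/NaCl/DTT/glycerol buffer for 30 min at room temperature. The pools were then washed, crosslinked, proximity-ligated, amplified by PCR and sequenced on an Illumina NextSeq500.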

ETV3L = biological target: T2, ETV3L (Homo sapiens, UniProt Q6ZN32 1-361)
T2 sequence: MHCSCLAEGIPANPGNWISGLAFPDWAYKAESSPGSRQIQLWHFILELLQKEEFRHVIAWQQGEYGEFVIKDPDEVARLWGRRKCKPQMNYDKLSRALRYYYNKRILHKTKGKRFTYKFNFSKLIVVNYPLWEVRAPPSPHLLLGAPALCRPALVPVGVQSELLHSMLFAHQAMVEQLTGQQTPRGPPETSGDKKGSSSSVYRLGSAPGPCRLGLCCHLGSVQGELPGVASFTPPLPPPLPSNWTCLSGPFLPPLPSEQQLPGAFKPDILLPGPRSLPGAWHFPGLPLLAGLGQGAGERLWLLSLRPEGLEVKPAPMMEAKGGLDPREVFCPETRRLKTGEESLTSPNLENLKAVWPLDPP
Method in brief: as §1

ETS2 = biological target: T3, ETS2 (Homo sapiens, UniProt P15036 1-469)
T3 sequence: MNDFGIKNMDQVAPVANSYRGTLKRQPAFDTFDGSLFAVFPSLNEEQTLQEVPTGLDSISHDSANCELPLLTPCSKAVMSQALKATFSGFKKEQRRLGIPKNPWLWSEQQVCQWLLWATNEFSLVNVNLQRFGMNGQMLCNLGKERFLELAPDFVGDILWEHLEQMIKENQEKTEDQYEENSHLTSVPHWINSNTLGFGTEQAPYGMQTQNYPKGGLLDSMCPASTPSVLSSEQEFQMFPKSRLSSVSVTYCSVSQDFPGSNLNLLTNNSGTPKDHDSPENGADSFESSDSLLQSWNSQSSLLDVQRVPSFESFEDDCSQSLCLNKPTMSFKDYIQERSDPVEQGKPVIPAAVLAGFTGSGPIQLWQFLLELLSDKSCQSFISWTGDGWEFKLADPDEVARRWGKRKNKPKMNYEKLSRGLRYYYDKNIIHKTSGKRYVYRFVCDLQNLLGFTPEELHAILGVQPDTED
Method in brief: as §1

SPDEF = biological target: T4, SPDEF (Homo sapiens, UniProt O95238 1-335)
T4 sequence: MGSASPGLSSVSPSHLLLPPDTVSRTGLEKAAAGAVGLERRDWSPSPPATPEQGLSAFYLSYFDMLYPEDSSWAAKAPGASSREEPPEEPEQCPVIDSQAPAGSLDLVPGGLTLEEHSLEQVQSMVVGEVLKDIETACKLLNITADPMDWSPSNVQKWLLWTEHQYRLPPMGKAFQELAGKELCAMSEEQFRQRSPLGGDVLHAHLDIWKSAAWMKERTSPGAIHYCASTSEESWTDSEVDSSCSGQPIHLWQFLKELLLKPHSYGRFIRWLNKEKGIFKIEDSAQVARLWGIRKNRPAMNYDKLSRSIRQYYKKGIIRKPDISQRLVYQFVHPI
Method in brief: as §1

ETV7 = biological target: T5, ETV7 (Homo sapiens, UniProt Q9Y603 1-341)
T5 sequence: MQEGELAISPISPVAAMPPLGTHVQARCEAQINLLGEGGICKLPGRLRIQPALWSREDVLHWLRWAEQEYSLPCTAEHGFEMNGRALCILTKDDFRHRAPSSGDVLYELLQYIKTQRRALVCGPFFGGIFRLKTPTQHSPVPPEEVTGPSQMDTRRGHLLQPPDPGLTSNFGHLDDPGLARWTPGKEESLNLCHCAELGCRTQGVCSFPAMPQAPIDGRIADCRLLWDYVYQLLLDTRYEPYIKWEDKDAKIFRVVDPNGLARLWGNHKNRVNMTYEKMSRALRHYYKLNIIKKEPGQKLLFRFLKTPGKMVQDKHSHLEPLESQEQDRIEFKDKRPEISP
Method in brief: as §1

ETV3 = biological target: T6, ETV3 (Homo sapiens, UniProt P41162-2 1-143)
T6 sequence: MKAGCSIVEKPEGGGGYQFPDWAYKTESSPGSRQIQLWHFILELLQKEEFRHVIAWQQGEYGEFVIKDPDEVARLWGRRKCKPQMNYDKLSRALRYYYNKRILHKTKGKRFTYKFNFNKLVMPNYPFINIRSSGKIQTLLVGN
Method in brief: as §1

ETV6 = ETV6 (Homo sapiens, UniProt P41212 1-452)
ETV6, sequence (P41212 whole entry): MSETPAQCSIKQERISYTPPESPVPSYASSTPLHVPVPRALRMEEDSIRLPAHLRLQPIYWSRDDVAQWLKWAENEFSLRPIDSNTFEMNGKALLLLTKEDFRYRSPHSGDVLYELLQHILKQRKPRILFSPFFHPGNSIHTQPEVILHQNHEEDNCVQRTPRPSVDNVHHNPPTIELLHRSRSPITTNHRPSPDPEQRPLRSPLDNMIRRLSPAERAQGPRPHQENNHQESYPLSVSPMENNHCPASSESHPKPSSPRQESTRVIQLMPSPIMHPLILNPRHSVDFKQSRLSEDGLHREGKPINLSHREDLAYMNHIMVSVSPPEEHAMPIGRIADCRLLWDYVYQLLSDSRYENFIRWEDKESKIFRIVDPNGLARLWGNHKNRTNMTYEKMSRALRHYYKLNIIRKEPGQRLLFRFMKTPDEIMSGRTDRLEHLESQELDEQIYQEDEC
Method in brief: as §1

AGCTCA
binding signal (ERF): 1.08 fold enrichment (6-mer frequency, TF over GST control)
binding signal (ETV3L): 1.08 fold enrichment (6-mer frequency, TF over GST control)
binding signal (ETS2): 1.13 fold enrichment (6-mer frequency, TF over GST control)
binding signal (SPDEF): 1.08 fold enrichment (6-mer frequency, TF over GST control)
binding signal (ETV7): 1.03 fold enrichment (6-mer frequency, TF over GST control)
binding signal (ETV3): 1.15 fold enrichment (6-mer frequency, TF over GST control)
binding signal (ETV6): 1.1 fold enrichment (6-mer frequency, TF over GST control)

ATCAAT
binding signal (ERF): 1.15 fold enrichment (6-mer frequency, TF over GST control)
binding signal (ETV3L): 1.03 fold enrichment (6-mer frequency, TF over GST control)
binding signal (ETS2): 1.05 fold enrichment (6-mer frequency, TF over GST control)
binding signal (SPDEF): 1.03 fold enrichment (6-mer frequency, TF over GST control)
binding signal (ETV7): 1.12 fold enrichment (6-mer frequency, TF over GST control)
binding signal (ETV3): 1.14 fold enrichment (6-mer frequency, TF over GST control)
binding signal (ETV6): 1.07 fold enrichment (6-mer frequency, TF over GST control)

ATGAAG
binding signal (ERF): 1.12 fold enrichment (6-mer frequency, TF over GST control)
binding signal (ETV3L): 1.05 fold enrichment (6-mer frequency, TF over GST control)
binding signal (ETS2): 1.06 fold enrichment (6-mer frequency, TF over GST control)
binding signal (SPDEF): 1.07 fold enrichment (6-mer frequency, TF over GST control)
binding signal (ETV7): 1.09 fold enrichment (6-mer frequency, TF over GST control)
binding signal (ETV3): 1.03 fold enrichment (6-mer frequency, TF over GST control)
binding signal (ETV6): 1.03 fold enrichment (6-mer frequency, TF over GST control)

CACTGG
binding signal (ERF): 1.17 fold enrichment (6-mer frequency, TF over GST control)
binding signal (ETV3L): 1.16 fold enrichment (6-mer frequency, TF over GST control)
binding signal (ETS2): 1.01 fold enrichment (6-mer frequency, TF over GST control)
binding signal (SPDEF): 1.02 fold enrichment (6-mer frequency, TF over GST control)
binding signal (ETV7): 1.03 fold enrichment (6-mer frequency, TF over GST control)
binding signal (ETV3): 1.07 fold enrichment (6-mer frequency, TF over GST control)
binding signal (ETV6): 1.04 fold enrichment (6-mer frequency, TF over GST control)

CAACCA
binding signal (ERF): 1.14 fold enrichment (6-mer frequency, TF over GST control)
binding signal (ETV3L): 1.05 fold enrichment (6-mer frequency, TF over GST control)
binding signal (ETS2): 1.1 fold enrichment (6-mer frequency, TF over GST control)
binding signal (SPDEF): 1.09 fold enrichment (6-mer frequency, TF over GST control)
binding signal (ETV7): 1.04 fold enrichment (6-mer frequency, TF over GST control)
binding signal (ETV3): 1.1 fold enrichment (6-mer frequency, TF over GST control)
binding signal (ETV6): 1.03 fold enrichment (6-mer frequency, TF over GST control)

TGATCA
binding signal (ERF): 1.15 fold enrichment (6-mer frequency, TF over GST control)
binding signal (ETV3L): 1.07 fold enrichment (6-mer frequency, TF over GST control)
binding signal (ETS2): 1.06 fold enrichment (6-mer frequency, TF over GST control)
binding signal (SPDEF): 1.05 fold enrichment (6-mer frequency, TF over GST control)
binding signal (ETV7): 1.14 fold enrichment (6-mer frequency, TF over GST control)
binding signal (ETV3): 1.05 fold enrichment (6-mer frequency, TF over GST control)

GGCTAG
binding signal (ERF): 1.17 fold enrichment (6-mer frequency, TF over GST control)
binding signal (ETV3L): 1.06 fold enrichment (6-mer frequency, TF over GST control)
binding signal (ETS2): 1.14 fold enrichment (6-mer frequency, TF over GST control)
binding signal (SPDEF): 1.14 fold enrichment (6-mer frequency, TF over GST control)
binding signal (ETV7): 1.2 fold enrichment (6-mer frequency, TF over GST control)
binding signal (ETV3): 1.13 fold enrichment (6-mer frequency, TF over GST control)
binding signal (ETV6): 1.18 fold enrichment (6-mer frequency, TF over GST control)

ATAAGC
binding signal (ERF): 1.18 fold enrichment (6-mer frequency, TF over GST control)
binding signal (ETV3L): 1.12 fold enrichment (6-mer frequency, TF over GST control)
binding signal (ETS2): 1.08 fold enrichment (6-mer frequency, TF over GST control)
binding signal (SPDEF): 1.07 fold enrichment (6-mer frequency, TF over GST control)
binding signal (ETV7): 1.11 fold enrichment (6-mer frequency, TF over GST control)
binding signal (ETV3): 1.11 fold enrichment (6-mer frequency, TF over GST control)
binding signal (ETV6): 1.02 fold enrichment (6-mer frequency, TF over GST control)
